An excerpt weighted towards active compounds, which were near 2.4% of everything screened.
D2 ag-1 – HTS Assay for Allosteric Agonists of the Human D2 Dopamine Receptor: Primary Screen for Agonists; activation, % at 2 µM; AID 485358, 2010; HEK293 T-REx D2 cells, calcium flux agonist mode; hit rate 0.53% among 340,000;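 active = activation over 3 SD above normal in the single-dose calcium agonist read, cut at about 30% in these data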; also: 0% is about no effect
Target sequence (P14416 whole entry, looked up): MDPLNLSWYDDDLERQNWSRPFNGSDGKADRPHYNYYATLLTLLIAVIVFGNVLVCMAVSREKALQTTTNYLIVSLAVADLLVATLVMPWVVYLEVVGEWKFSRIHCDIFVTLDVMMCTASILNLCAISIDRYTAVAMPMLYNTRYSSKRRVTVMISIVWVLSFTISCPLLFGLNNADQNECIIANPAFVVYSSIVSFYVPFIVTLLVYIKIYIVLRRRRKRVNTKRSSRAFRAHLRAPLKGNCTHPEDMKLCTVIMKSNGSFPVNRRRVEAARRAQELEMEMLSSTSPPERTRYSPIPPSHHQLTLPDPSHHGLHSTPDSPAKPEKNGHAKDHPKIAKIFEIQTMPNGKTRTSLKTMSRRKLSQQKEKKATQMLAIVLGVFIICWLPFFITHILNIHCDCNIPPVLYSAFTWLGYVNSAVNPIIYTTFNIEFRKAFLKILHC
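In this primary screen, compounds producing a positive calcium signal within 180 s of addition to tetracycline-induced, force-coupled HEK293 Trex D2 cells are flagged; cells are dye-loaded with a no-wash calcium kit beforehand.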
D2 ag-2 – Beta-Arrestin HTS for Positive Allosteric Modulators of the Human D2 Dopamine Receptor: Agonists | D(2) dopamine receptor (Homo sapiens), P14416 | DiscoveRx PathHunter D2 beta-arrestin, luminescence, 90 min; 100% = 57 uM dopamine signal | activation, % (no concentration beside the values) | hit rate 0.084% among 360,000 | AID 624465, 2012; in the data active = activation above about 40%; inconclusive = between about 15% and that limit
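DiscoveRx PathHunter D2 beta-arrestin cells (2,100/well) attached overnight, then compound-stimulated 90 min at 37 C in HBSS/10 mM HEPES/0.1% Tween-20 buffer; beta-galactosidase complementation read by luminescence after 1 h at ambient temperature. Dopamine 57 uM final (EC100) as control.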
D2 antag – HTS Assay for Allosteric Antagonists of the Human D2 Dopamine Receptor: Primary Screen for Antagonists | HEK293 TREx D2 cells, calcium flux, dopamine EC80 | inhibition, % at 10 µM | hit rate 2% among 340,000 | D(2) dopamine receptor (Homo sapiens), P14416; in the data active = inhibition above about 30%; inactive = below that, where a call was filed; also: 0% is about no effect
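HEK293 T-REx D2 cells, tet-induced, calcium dye no-wash. Cpd pintool add, 180 s kinetic, then EC80 DA, 180 s kinetic. Ca flux read.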
D2 PAM-1 – HTS Assay for Positive Allosteric Modulators of the Human D2 Dopamine Receptor: Primary Screen for Potentiators; potentiation, % at 10 µM; hit rate 0.34% among 340,000; D(2) dopamine receptor (Homo sapiens), P14416; HEK293 T-REx D2, calcium flux, EC20 dopamine potentiation;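 active = potentiation over 3 SD above the plate norm, cut at about 30% in these data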; also: 0% is about no effect
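Tetracycline-induced HEK293 T-REx cells force-coupled to calcium signalling expressed D2; compounds were pin-added after a 10 s baseline, read kinetically 180 s, then an EC20 dopamine challenge followed with a further 180 s calcium read.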
D2 PAM-2 – Beta-Arrestin HTS for Positive Allosteric Modulators of the Human D2 Dopamine Receptor: Potentiators; DiscoveRx D2 beta-arrestin cells, luminescence, 90 min; 100% = 57 uM dopamine signal; D(2) dopamine receptor (Homo sapiens), P14416; AID 624464, 2012; hit rate 0.23% among 360,000; potentiation, % (no concentration beside the values); in the data active = potentiation above about 50%; inconclusive = mostly about 30% to 49%
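PathHunter beta-arrestin assay in DiscoveRx D2 cells. Compounds were added with an EC20 of dopamine (50 nM final) for 90 min at 37 deg C. Luminescence was read 1 h after detection reagent, with 57 uM dopamine as the EC100 control.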
The depositor's hits bear a star.

How did COc1cc(N)c(Cl)cc1C(=O)OCC(=O)N1CCCC1 do in these assays?
D2 ag-1: 0.5; D2 ag-2: -13.4; D2 antag: 31.6*; D2 PAM-1: -11.6; D2 PAM-2: -9.3

What do the screens show for `Cc1cccc(NC(=O)c2ccc(F)c(S(=O)(=O)NCc3ccco3)c2)c1`?
D2 ag-1: -1.9; D2 ag-2: -1.4; D2 antag: 33.0*; D2 PAM-1: 1.2; D2 PAM-2: -6.4

Results for O=C1OCC/C1=C\c1ccccc1O ?
D2 ag-1: 0.4; D2 ag-2: 0.4; D2 antag: -2.4; D2 PAM-1: 2.3; D2 PAM-2: -4.2

How did CCOC(=O)c1c(NC(=O)OC)sc(C(=O)N(C)C)c1C do in these assays?
D2 ag-1: 0.0; D2 ag-2: 4.2; D2 antag: 69.4*; D2 PAM-1: -4.6; D2 PAM-2: 13.9

How did O=C(Nc1ccc(NS(=O)(=O)c2ccccc2)cc1)c1ccccc1 do in these assays?
D2 ag-1: -2.8; D2 ag-2: 2.3; D2 antag: -22.8; D2 PAM-2: -4.5

What do the screens show for `O=C(CC1CCCCC1)Nc1ccc(-c2ccc3nncn3n2)cc1`?
D2 ag-1: 0.1; D2 ag-2: -2.4; D2 antag: 10.7; D2 PAM-1: 43.1*; D2 PAM-2: -1.6

Results for O=C(CCc1nc2ccccc2c(=O)[nH]1)Nc1ccc(N2CCCCC2)cc1 ?
D2 ag-1: -5.3; D2 ag-2: 1.2; D2 antag: 76.7*; D2 PAM-1: -3.0; D2 PAM-2: -10.4

Results for CC(C)(C)c1cc(C(=O)N/N=C/c2cc3c(cc2Br)OCO3)n[nH]1 ?
D2 ag-1: -2.4; D2 ag-2: 5.9; D2 antag: 49.5*; D2 PAM-1: -21.3; D2 PAM-2: -44.9

Results for CCc1ccccc1NC(=S)NC1CC2CCC(C1)N2Cc1ccco1 (centres undefined) ?
D2 ag-1: -0.5; D2 ag-2: 0.3; D2 antag: 7.2; D2 PAM-1: -10.9; D2 PAM-2: -24.4

How did Cc1ccc(NC(=S)N(CCCN2CCCC(C)C2)Cc2ccco2)cc1C (centres undefined) do in these assays?
D2 ag-2: -5.2; D2 antag: 45.7*; D2 PAM-1: -23.6; D2 PAM-2: -35.1

Results for COc1cccc(OCC(=O)Nc2ccc(OC)c(OC)c2)c1 ?
D2 ag-1: -1.8; D2 ag-2: -0.3; D2 antag: -13.1; D2 PAM-1: 32.0*; D2 PAM-2: -0.7

What do the screens show for `COc1cccc(OC)c1OCCOCCN1CCN(C)CC1`?
D2 ag-1: 2.1; D2 ag-2: 0.1; D2 antag: 68.4*; D2 PAM-1: -25.1; D2 PAM-2: -22.7

Results for COc1ccc(CNC(=O)C2CCC(CNS(=O)(=O)c3cccc4nsnc34)CC2)cc1 (centres undefined) ?
D2 ag-1: -1.7; D2 ag-2: 2.5; D2 antag: 17.0; D2 PAM-1: 6.2; D2 PAM-2: -2.1

Results for CCCc1ccc(OCc2ccc(C(=O)N3CCSCC3)o2)cc1 ?
D2 ag-1: -1.5; D2 ag-2: 8.3; D2 antag: 38.6*; D2 PAM-1: 5.7; D2 PAM-2: -6.2

What do the screens show for `CC(=O)c1ccc(OCC(O)CN2CCN(CC(O)COc3ccc(C(C)=O)cc3)CC2)cc1` (centres undefined)?
D2 ag-1: -0.1; D2 ag-2: -1.0; D2 antag: -11.0; D2 PAM-1: -1.5; D2 PAM-2: 1.2

What do the screens show for `O=C(NCCCl)Nc1cc([N+](=O)[O-])ccc1Cl`?
D2 ag-1: -0.2; D2 ag-2: -3.9; D2 antag: -0.5; D2 PAM-1: -10.8; D2 PAM-2: -11.8

How did CCCCCCOC(=O)Sc1nc2ccccc2o1 do in these assays?
D2 ag-1: -2.0; D2 ag-2: -2.1; D2 antag: -1.1; D2 PAM-1: 4.7; D2 PAM-2: -17.6

Results for C/C(=C\C(=O)c1ccccc1)Nc1ccc(O)cc1 ?
D2 ag-1: -0.9; D2 ag-2: inconclusive; D2 antag: -9.8; D2 PAM-1: -5.4; D2 PAM-2: 55.6*

Results for Cc1ccc(CNCC2CCCO2)o1 (centres undefined) ?
D2 ag-1: -0.6; D2 ag-2: -1.6; D2 antag: 9.3; D2 PAM-1: -4.1; D2 PAM-2: 0.0

What do the screens show for `NC(=O)c1cc2ccccc2o/c1=N/NC(=O)c1cccc(Cl)c1`?
D2 ag-1: -0.6; D2 ag-2: -3.5; D2 antag: 49.0*; D2 PAM-1: 4.8; D2 PAM-2: 1.7

Results for COc1ccc(C(=O)Oc2ccc3c(c2)OCO3)cc1OC ?
D2 ag-1: 4.7; D2 ag-2: -3.7; D2 antag: 10.0; D2 PAM-1: 0.1; D2 PAM-2: 3.5

What do the screens show for `Cc1cc2ncn(C3CC(=O)N(Cc4ccccc4)C3=O)c2cc1C` (centres undefined)?
D2 ag-1: -0.2; D2 ag-2: 2.7; D2 antag: -15.3; D2 PAM-1: 39.4*; D2 PAM-2: 11.1

Results for O=CNC1CCCc2c1[nH]c1ccc(Cl)cc21 (centres undefined) ?
D2 ag-1: 2.3; D2 ag-2: 5.3; D2 antag: -13.4; D2 PAM-1: 5.1; D2 PAM-2: 77.2*

How did CCOC(=O)c1ccc(CNC(=O)C(Cc2c[nH]c3ccccc23)NC(C)=O)o1 (centres undefined) do in these assays?
D2 ag-1: 0.1; D2 ag-2: -0.2; D2 antag: 5.5; D2 PAM-1: 17.9; D2 PAM-2: 1.1

Results for Cc1ccc(N=C2SCCCN2C(=O)c2ccco2)cc1Cl ?
D2 ag-1: 0.2; D2 ag-2: -0.8; D2 antag: -2.6; D2 PAM-1: 2.3; D2 PAM-2: -23.4

What do the screens show for `CCOc1ccc(-c2cc3c(=O)n(Cc4nc(-c5cccc(OC)c5OC)oc4C)ccn3n2)cc1Cl`?
D2 ag-1: 0.7; D2 PAM-1: 13.2

What do the screens show for `CC(C)CN(C(=O)c1ccc(S(=O)(=O)N2CCOCC2)cc1)C1CCS(=O)(=O)C1` (centres undefined)?
D2 ag-1: 0.1; D2 ag-2: -2.9; D2 antag: -10.2; D2 PAM-1: 17.4; D2 PAM-2: -7.6

How did Cc1ccccc1OCC(=O)NCC(=O)N/N=C/c1cccc([N+](=O)[O-])c1 do in these assays?
D2 ag-1: 1.0; D2 antag: -8.2; D2 PAM-1: -2.1

How did Cn1c(CSCc2ccc(Cl)c(Cl)c2)nnc1SCC(=O)Nc1nccs1 do in these assays?
D2 ag-1: 0.2; D2 ag-2: inconclusive; D2 antag: -11.1; D2 PAM-1: 10.5; D2 PAM-2: 69.6*
